Among the test systems are NCI-H23 lung; NCI-H226 lung; NCI-H322M lung; HOP-62 NSCLC; NCI-H460 lung; HOP-92 NSCLC; NCI-H522 lung; A549/ATCC NSCLC; 786-0 renal; COLO 205 colon; DU-145 prostate; K-562 leukemia; MALME-3M melanoma; MDA-MB-231 breast; RXF 393 renal; SF-268 CNS; SF-295 CNS; SF-539 CNS; UACC-257 melanoma; M14 melanoma.
Holding throughout (experiment): NCI-60 one-dose screen, 48 h (100 = growth as untreated, 0 = no growth, -100 = all killed)
Settings in all cases: 10 µM unless noted

The panel holds about 83,000 compounds, 20% with a hit somewhere; the sample as a whole holds those more often.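 Percent growth is the endpoint: 0 to 100 indicates growth inhibition (40 means 60% inhibition), 0 means no net growth, and negative values indicate cell death.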 A number with no mark means an inactive call. The source made the active and inactive calls. Rule for the calls: active = growth percent below 10; inactive = the rest.

`COC(=O)[C@@]12CC=C(C)[C@]3(C[C@H](c4ccoc4)OC3=O)[C@H]1C=C[C@@H](O)[C@@]2(O)C(=O)OC`: the growth was 100% with NCI-H23 lung; 116% in the assay on NCI-H226 lung; 88.7% with NCI-H322M lung; 91.3% in the assay on HOP-62 NSCLC; 111% in the assay with NCI-H460 lung; 102% in the assay on HOP-92 NSCLC. Moreover, the growth with NCI-H522 lung was 66.3%; with A549/ATCC NSCLC, 84.9%; with 786-0 renal, 97.4%; in the assay on COLO 205 colon it was 110%; in the assay on DU-145 prostate, 98.3%; in the assay on K-562 leukemia, 94.1%. In addition, the growth in the assay on MALME-3M melanoma was 104%; with MDA-MB-231 breast, 110%; with RXF 393 renal it was 114%; with SF-268 CNS, 98.1%; with SF-295 CNS, 96.4%; in the assay on SF-539 CNS, 98.7%. Besides, the results for the growth in the assay with UACC-257 melanoma and in the assay with M14 melanoma were 82.1% and 101%, respectively.
`O=C(O)c1cn(C2CC2)c2cc(N3CCN(C(=O)N/N=C/c4cccc5ccccc45)CC3)c(F)cc2c1=O`: the growth in the assay with NCI-H23 lung was 93.9%; with NCI-H226 lung, 94.3%; in the assay with NCI-H322M lung, 101%; with HOP-62 NSCLC, 95.2%; with NCI-H460 lung it was 106%; in the assay on HOP-92 NSCLC it was 97.2%. Further, the growth was 81% with NCI-H522 lung; 106% in the assay on A549/ATCC NSCLC; 71.7% in the assay with 786-0 renal; 114% with COLO 205 colon; 104% in the assay with DU-145 prostate; 103% in the assay with K-562 leukemia. The growth is 101% with MALME-3M melanoma; 94.9% with MDA-MB-231 breast; 95.5% in the assay with RXF 393 renal; 86.3% in the assay with SF-268 CNS; 104% with SF-295 CNS; 93.4% in the assay with SF-539 CNS. Further, the values for the growth in the assay with UACC-257 melanoma and with M14 melanoma were 98.8% and 93.1%, respectively.
On to `CCCCCc1ccc(S(=O)(=O)Nc2cc(-c3csc(NC(C)=O)n3)ccc2N2CCN(C)CC2)cc1`, for which the growth with NCI-H23 lung is 65.5%; in the assay on NCI-H226 lung, 94.1%; with NCI-H322M lung, 73.2%; with HOP-62 NSCLC it was 83.3%; in the assay on NCI-H460 lung it was -11.4% (active); in the assay on HOP-92 NSCLC, 36%. In addition, the growth is 67.3% with NCI-H522 lung; 55.8% in the assay on A549/ATCC NSCLC; 56.7% with 786-0 renal; -38.9% (active) with COLO 205 colon; 75.8% with DU-145 prostate; -32.6% (active) with K-562 leukemia. In addition, the growth in the assay on MALME-3M melanoma was -47.1% (active); in the assay on MDA-MB-231 breast it was 51.8%; in the assay on RXF 393 renal, 33.3%; in the assay on SF-268 CNS, 72%; in the assay on SF-295 CNS, 49.9%; in the assay with SF-539 CNS, 61.6%. Besides, the growth in the assay on UACC-257 melanoma was -21.9% (active); in the assay on M14 melanoma it was -52.4% (active).
As to `COc1ccc(OC)c(Nc2nnc(-c3cc(OC)c(OC)c(OC)c3)o2)c1`, the growth in the assay with NCI-H23 lung was 90.5%; in the assay with NCI-H226 lung, 96.6%; with NCI-H322M lung, 98.4%; in the assay with HOP-62 NSCLC, 94.7%; in the assay with NCI-H460 lung, 107%; with HOP-92 NSCLC, 107%. Besides, the growth in the assay on NCI-H522 lung is 76.6%; with A549/ATCC NSCLC it was 101%; in the assay on 786-0 renal, 95%; in the assay on COLO 205 colon, 104%; in the assay on DU-145 prostate, 101%; in the assay on K-562 leukemia, 95.8%. The growth in the assay with MALME-3M melanoma was 88.8%; with MDA-MB-231 breast, 88.9%; in the assay on RXF 393 renal, 110%; in the assay with SF-268 CNS, 99.6%; in the assay with SF-295 CNS it was 101%; with SF-539 CNS it was 91.3%. The results for the growth in the assay on UACC-257 melanoma and in the assay on M14 melanoma were 112% and 101%, respectively.
With `COc1ccc(-c2cc(-c3cn(-c4cccc(Cl)c4)nc3-c3ccc(OC)cc3)on2)cc1`, the growth was 95.3% in the assay on NCI-H23 lung; 89.9% in the assay on NCI-H226 lung; 86.9% in the assay on NCI-H322M lung; 107% in the assay on HOP-62 NSCLC; 98.6% in the assay on NCI-H460 lung; 104% in the assay on HOP-92 NSCLC. The growth in the assay with NCI-H522 lung is 74.8%; in the assay on A549/ATCC NSCLC, 83%; in the assay on 786-0 renal, 100%; in the assay on COLO 205 colon it was 116%; in the assay with DU-145 prostate, 113%; in the assay with K-562 leukemia it was 84.7%. Besides, the growth with MALME-3M melanoma was 127%; with MDA-MB-231 breast, 80.9%; with RXF 393 renal, 102%; in the assay with SF-268 CNS it was 108%; in the assay with SF-295 CNS, 108%; with SF-539 CNS it was 112%. Besides, the growth was 112% in the assay with UACC-257 melanoma and 101% in the assay with M14 melanoma.
In the case of `CN(C)CCC(CCN(C)C)(C(=O)O)c1ccccc1`, the growth in the assay with NCI-H23 lung is 107%; with NCI-H226 lung, 106%; with NCI-H322M lung, 103%; in the assay with HOP-62 NSCLC, 94%; in the assay on NCI-H460 lung, 104%; in the assay on HOP-92 NSCLC, 84.9%. Also, the growth is 88.2% in the assay on NCI-H522 lung; 99% in the assay with A549/ATCC NSCLC; 105% in the assay with 786-0 renal; 108% in the assay with COLO 205 colon; 115% with DU-145 prostate; 98.1% in the assay with K-562 leukemia. The growth in the assay with MALME-3M melanoma was 97.5%; with MDA-MB-231 breast, 97.2%; in the assay with RXF 393 renal it was 112%; in the assay on SF-268 CNS it was 107%; in the assay with SF-295 CNS it was 103%; in the assay with SF-539 CNS, 95.3%. Also, the growth in the assay on UACC-257 melanoma is 99.7%; in the assay on M14 melanoma it was 99.2%.
For `Cc1c2ncccc2nc2[nH]c3ccc(OCCN(C)C)cc3c12`, the growth in the assay on NCI-H23 lung was 28.1%; with NCI-H226 lung, 32.7%; with NCI-H322M lung it was 13.2%; in the assay with HOP-62 NSCLC, 29.3%; with NCI-H460 lung it was 5.49% (active); in the assay on HOP-92 NSCLC, 30.3%. Further, the growth in the assay on NCI-H522 lung was 22.9%; in the assay on A549/ATCC NSCLC, 5.31% (active); with 786-0 renal, 25.2%; in the assay on COLO 205 colon it was 19.1%; in the assay on DU-145 prostate it was 22.2%; in the assay with K-562 leukemia it was 17%. For the same molecule, the growth with MALME-3M melanoma was 29.3%; in the assay with MDA-MB-231 breast it was 30.3%; in the assay on RXF 393 renal, 35.3%; in the assay on SF-268 CNS, 30.8%; in the assay on SF-295 CNS, 32%; with SF-539 CNS, 38.5%. Moreover, the growth is 46.1% with UACC-257 melanoma and 19.4% in the assay on M14 melanoma.
